Several values for one entry are separate records, joined by “and”; a condition that tells them apart may be missing. Equal values may be shown once. Inconclusive results are not listed. Activity calls are given as the source filed them. Unless noted, calls follow the shape of the dose curve; as a rule, active = well fitted curve in the direction sought with a large enough effect; inconclusive = small, poorly fitted or top-dose-only effect, or another doubt; inactive = no such curve, though single readings can be large; an effect the other way counts as inactive or inconclusive.

Experiment [1] deals with Catechol O-methyltransferase (Homo sapiens) (UniProt P21964). In words: Confirmatory Screen for Target Class Profiling of Small Molecule Inhibitors of Methyltransferases (AID 1745852; calls by dose curve; also: potency is read from the fitted curve at half-maximal effect; as to activity change, negative = inhibition: % is scaled to controls: 0 for no effect and ±100 for the full control effect). The settings on record: MTase-Glo luminescence, SAH detection, recombinant enzyme; measured here: COMT max response; stronger effect = lower value.
Sequence of Catechol O-methyltransferase (Homo sapiens) (P21964 whole entry, looked up): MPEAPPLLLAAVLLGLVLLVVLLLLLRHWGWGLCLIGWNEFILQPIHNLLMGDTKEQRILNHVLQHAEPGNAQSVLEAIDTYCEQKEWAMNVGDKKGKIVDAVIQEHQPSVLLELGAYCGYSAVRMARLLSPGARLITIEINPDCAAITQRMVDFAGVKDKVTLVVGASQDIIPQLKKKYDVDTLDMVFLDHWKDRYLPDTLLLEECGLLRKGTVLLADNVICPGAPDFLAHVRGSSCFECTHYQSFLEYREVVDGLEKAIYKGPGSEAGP
In experiment [2] the target is Guanidinoacetate N-methyltransferase (Homo sapiens) (UniProt Q14353). Described as above. To be noted: MTase-Glo luminescence, SAH detection, recombinant enzyme; activity change, negative = inhibition: at 57.3 µM (top of the series) unless noted; series mostly up to 57.3 µM.
In experiment [3] the target is Nicotinamide N-methyltransferase (Homo sapiens) (UniProt P40261). The experiment is described as above. To be noted: MTase-Glo luminescence, SAH detection, recombinant enzyme; measured here: NNMT max response; stronger effect = lower value.
Sequence of Nicotinamide N-methyltransferase (Homo sapiens) (P40261 whole entry, looked up): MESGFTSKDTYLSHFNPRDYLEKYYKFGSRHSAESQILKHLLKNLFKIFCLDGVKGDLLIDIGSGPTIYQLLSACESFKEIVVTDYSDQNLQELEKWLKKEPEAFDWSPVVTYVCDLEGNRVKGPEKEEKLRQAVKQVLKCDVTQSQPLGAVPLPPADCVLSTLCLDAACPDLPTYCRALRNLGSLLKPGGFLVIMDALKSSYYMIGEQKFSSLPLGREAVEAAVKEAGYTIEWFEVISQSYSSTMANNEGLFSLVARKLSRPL
The target in experiment [4] is Phenylethanolamine N-methyltransferase (Homo sapiens) (UniProt P11086). The description is as above. The settings on record: MTase-Glo luminescence, SAH detection, recombinant enzyme; measured here: PNMT max response; stronger effect = lower value.
Sequence of Phenylethanolamine N-methyltransferase (Homo sapiens) (P11086 whole entry, looked up): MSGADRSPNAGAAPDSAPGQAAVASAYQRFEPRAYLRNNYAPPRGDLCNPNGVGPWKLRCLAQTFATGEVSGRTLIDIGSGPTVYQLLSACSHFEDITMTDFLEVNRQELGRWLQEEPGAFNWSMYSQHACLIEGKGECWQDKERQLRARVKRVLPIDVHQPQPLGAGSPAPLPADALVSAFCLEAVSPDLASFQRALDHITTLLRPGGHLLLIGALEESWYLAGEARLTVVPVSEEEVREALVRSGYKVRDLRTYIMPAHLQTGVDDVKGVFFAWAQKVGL
The target in experiment [5] is Glutathione peroxidase 1 (Homo sapiens) (UniProt P07203). In words: Primary qHTS Assay for Inhibitors of Recombinant Selenoprotein Glutathione Peroxidase 1 (GPX1) (AID 1845191). Also: nearly all actives have a fitted effect of over 65% in size. To be noted: recombinant GPX1, GR-coupled NADPH fluorescence, 15 min; series mostly up to 48.8 µM. The method in brief:
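GR-coupled readout: NADPH consumption tracked by fluorescence, ex 340/em 450 nm, at t=0 and after 15 min at RT. Final mix 10 nM GPX1, 1 mM GSH, 0.5 mM CHP, 0.5 mM NADPH, 100 nM GR, 0.01% BSA, following 30 min enzyme–compound preincubation.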

Experiment [6] has as its target Phospholipid hydroperoxide glutathione peroxidase GPX4 (Homo sapiens) (UniProt P36969). The experiment in a line: Primary qHTS Assay for Inhibitors of Recombinant Selenoprotein Glutathione Peroxidase 4 (GPX4) (AID 1845192). Also: nearly all actives have a fitted effect of over 65% in size. Also: potency is read from the fitted curve at half-maximal effect. As to activity change, negative = inhibition: % is scaled to controls: 0 for no effect and ±100 for the full control effect. The settings on record: recombinant GPX4, GR-coupled NADPH fluorescence, 15 min; series mostly up to 50 µM. The method in brief: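 Steps: GPX4 plus compound, 30 min RT; add GR/GSH/NADPH master mix; start with cumene hydroperoxide; read 340/450 nm fluorescence at 0 and 15 min. Finals were 200 nM GPX4, 1 mM GSH, 0.5 mM CHP, 0.5 mM NADPH, 100 nM GR.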
A general note: qHTS replaces the single test concentration by a dilution series.

The target in experiment [7] is Luciferin 4-monooxygenase (Photinus pyralis) (UniProt P08659). The experiment in a line: Primary firefly luciferase (FLuc) qHTS assay for identification of artifact compounds. (AID 1845220). Also: nearly all actives have a fitted effect of over 60% in size.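 As to activity change, negative = inhibition: plate controls were DMSO vehicle for no effect and no enzyme for full effect.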 To be noted: purified firefly luciferase, luminescence, 5 min; series mostly up to 54.1 µM. The method in brief: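 D-luciferin and ATP (10 uM each, final) in Tris acetate buffer pH 7.6 were incubated with compounds for 15 min at room temperature. The reaction was started with 10 nM Photinus pyralis luciferase and luminescence read after 5 min. Percent inhibition was fitted to a 4-parameter Hill equation.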

For experiment [8], the target named is Rap guanine nucleotide exchange factor 3 (Homo sapiens) (UniProt O95398). In words: Confirmatory qHTS for antagonist of cAMP-regulated guanine nucleotide exchange factor 3 (EPAC1) (AID 1645880). Also: potency is read from the fitted curve at half-maximal effect; nearly all actives have a fitted effect of over 55% in size. To be noted: EPAC1 Rap1B-BODIPY-GDP exchange, fluorescence. In short, it runs like this:
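Released BODIPY-GDP fluoresces less than Rap1-bound BODIPY-GDP; the signal is followed at 480/540 nm at 5-min intervals over 30 min, after 5 min at room temperature. Reactions contain 100 nM EPAC1, 250 nM RAP1B-BODIPY-GDP and 50 uM GDP; results are normalized to ATA and DMSO.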

For experiment [9] the target is unchanged. The experiment in a line: Confirmatory qHTS for agonist of cAMP-regulated guanine nucleotide exchange factor 3 (EPAC1) (AID 1645881).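 Also: EPAC1 catalysed release of BODIPY-GDP from Rap1B seen as fluorescence loss; nearly all actives have a fitted effect of over 75% in size.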 To be noted: EPAC1 Rap1B BODIPY-GDP exchange fluorescence, 100% = cAMP control response; series mostly up to 154 µM.
Experiment [10] deals with Rap guanine nucleotide exchange factor 4 (Homo sapiens) (UniProt Q8WZA2). The experiment in a line: Confirmatory qHTS for agonist of cAMP-regulated guanine nucleotide exchange factor 4 (EPAC2) (AID 1645884). Also: % is scaled to controls: 0 for no effect and ±100 for the full control effect; nearly all actives have a fitted effect of over 65% in size. The settings on record: EPAC2 GEF activity, Rap1B-BODIPY-GDP fluorescence, percent relative to cAMP agonist control; series mostly up to 154 µM.
Sequence of Rap guanine nucleotide exchange factor 4 (Homo sapiens) (Q8WZA2 whole entry, looked up): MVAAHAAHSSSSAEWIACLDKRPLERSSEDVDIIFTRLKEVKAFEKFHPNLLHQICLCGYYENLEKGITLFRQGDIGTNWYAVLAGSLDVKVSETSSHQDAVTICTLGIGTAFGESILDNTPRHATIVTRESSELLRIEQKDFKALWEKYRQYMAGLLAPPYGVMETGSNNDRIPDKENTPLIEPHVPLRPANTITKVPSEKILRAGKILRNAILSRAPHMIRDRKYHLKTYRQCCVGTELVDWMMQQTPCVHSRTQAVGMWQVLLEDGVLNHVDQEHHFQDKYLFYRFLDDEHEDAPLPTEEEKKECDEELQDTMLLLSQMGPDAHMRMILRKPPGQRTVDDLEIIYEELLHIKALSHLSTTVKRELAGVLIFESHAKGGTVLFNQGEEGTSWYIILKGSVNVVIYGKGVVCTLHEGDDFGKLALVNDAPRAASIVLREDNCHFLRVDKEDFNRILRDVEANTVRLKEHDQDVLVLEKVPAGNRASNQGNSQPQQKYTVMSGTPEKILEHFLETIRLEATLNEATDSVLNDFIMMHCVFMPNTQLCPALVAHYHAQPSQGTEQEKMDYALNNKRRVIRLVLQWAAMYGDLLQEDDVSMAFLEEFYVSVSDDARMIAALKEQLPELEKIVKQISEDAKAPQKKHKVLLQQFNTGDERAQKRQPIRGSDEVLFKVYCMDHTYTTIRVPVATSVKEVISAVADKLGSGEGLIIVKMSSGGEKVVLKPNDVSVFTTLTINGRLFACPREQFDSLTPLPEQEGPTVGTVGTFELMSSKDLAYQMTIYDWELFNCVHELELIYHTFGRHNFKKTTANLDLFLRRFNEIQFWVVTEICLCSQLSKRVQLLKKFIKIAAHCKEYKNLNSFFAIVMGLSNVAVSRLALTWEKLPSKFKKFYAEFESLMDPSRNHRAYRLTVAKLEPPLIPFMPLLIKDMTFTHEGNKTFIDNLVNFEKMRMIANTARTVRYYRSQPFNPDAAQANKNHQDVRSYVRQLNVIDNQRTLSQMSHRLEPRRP
The target is the same in experiment [11]. In words: Confirmatory qHTS for antagonist of cAMP-regulated guanine nucleotide exchange factor 4 (EPAC2) (AID 1645885). Also: potency is read from the fitted curve at half-maximal effect; nearly all actives have a fitted effect of over 25% in size. The settings on record: EPAC2 Rap1B-BODIPY-GDP exchange fluorescence, biochemical; series mostly up to 114 µM.
The nature of experiment [12]: NCATS anti-infectives library activity on HEK293 viability as a counter-qHTS vs the C. elegans viability qHTS (AID 1745854). Also: % is scaled to controls: 0 for no effect and ±100 for the full control effect. The settings on record: HEK293 viability counter-screen; series mostly up to 41.8 µM. The method in brief: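 CellTiter-Glo luminescence, read on a CCD imager, scored viability of HEK293 cells after 24 hr compound exposure at 37C. Library tested in several concentrations, 1:5 steps, up to 41.7 uM; digitonin served as control.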

Sequence of Glutathione peroxidase 1 (Homo sapiens) (P07203 whole entry, looked up): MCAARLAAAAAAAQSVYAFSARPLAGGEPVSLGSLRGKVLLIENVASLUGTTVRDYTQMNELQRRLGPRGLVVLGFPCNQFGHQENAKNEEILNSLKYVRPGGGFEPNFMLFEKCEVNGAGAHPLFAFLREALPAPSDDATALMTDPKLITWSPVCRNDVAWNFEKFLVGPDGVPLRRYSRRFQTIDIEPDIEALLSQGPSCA
Sequence of Phospholipid hydroperoxide glutathione peroxidase GPX4 (Homo sapiens) (P36969 whole entry, looked up): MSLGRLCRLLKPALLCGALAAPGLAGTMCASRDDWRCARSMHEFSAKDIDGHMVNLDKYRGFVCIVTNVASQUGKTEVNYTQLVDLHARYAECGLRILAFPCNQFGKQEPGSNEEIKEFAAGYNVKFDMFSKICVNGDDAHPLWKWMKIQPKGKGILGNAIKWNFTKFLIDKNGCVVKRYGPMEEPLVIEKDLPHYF
Sequence of Rap guanine nucleotide exchange factor 3 (Homo sapiens) (O95398 whole entry, looked up): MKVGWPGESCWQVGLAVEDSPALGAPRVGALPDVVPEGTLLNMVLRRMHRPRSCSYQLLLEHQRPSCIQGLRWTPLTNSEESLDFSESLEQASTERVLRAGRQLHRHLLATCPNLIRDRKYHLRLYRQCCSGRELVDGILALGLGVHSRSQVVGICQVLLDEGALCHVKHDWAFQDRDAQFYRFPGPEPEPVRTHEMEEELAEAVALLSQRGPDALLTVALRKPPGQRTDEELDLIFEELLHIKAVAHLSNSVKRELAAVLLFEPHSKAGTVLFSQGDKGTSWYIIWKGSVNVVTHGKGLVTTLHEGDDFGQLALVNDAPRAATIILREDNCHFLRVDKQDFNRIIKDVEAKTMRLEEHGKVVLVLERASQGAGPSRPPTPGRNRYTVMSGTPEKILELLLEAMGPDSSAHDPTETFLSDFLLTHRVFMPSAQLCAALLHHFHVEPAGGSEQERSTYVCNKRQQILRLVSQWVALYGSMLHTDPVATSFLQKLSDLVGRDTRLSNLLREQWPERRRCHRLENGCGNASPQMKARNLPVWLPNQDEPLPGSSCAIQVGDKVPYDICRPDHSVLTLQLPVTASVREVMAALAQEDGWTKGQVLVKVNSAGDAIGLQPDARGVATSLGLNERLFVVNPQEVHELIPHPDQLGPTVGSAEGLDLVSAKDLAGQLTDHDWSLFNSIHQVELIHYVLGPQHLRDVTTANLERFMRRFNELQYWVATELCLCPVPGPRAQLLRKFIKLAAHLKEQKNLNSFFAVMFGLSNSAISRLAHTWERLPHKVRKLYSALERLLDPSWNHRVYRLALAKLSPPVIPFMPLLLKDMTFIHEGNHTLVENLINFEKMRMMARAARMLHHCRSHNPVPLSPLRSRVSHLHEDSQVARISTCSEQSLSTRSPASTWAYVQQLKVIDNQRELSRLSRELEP

For the molecule `CC1=CC(=O)CC(C)(C)C1(O)CCC(C)O` (configuration not stated), the activity is -75.7% in experiment [1], 0% in [3] and 4.65% in [4]. Further, the activity change, negative = inhibition in [2] was 2.94%. The Potency result in experiment [5], in experiment [6] and in experiment [7] was “inactive” throughout.

Regarding `CNC1CCN(C(Cc2cccc(-c3ccncc3)c2)C(=O)c2sc3c(F)ccc(F)c3c2Cl)CC1` (configuration not stated), the activity is -12.3% in [1], -78% in experiment [3] and -11.9% in experiment [4]. Also, the Potency in experiment [2] was 48.2 µM (active).

`CCOc1ccc(-c2ccc(Cn3c(CC(C)(C)C(=O)O)c(SC(C)(C)C)c4cc(OCc5ccc(C)cn5)ccc43)cc2)cn1`: the activity in experiment [1] is -2.5% and 0.78%; in experiment [3], -21.6% and -9.46%; in experiment [4] it was -31.2% and -7.43%. For the same molecule, the Potency entry in experiment [2], in experiment [5], in experiment [6] and in [7] was “inactive” each time. Moreover, the activity change, negative = inhibition in experiment [2] was -0.671%.

With `CC(C)(O)/C=C1/C(=O)C(C)(C)C(=O)C(C)(C)C1(O)O[C@@H]1O[C@H](COC(=O)c2cc(O)c(O)c(O)c2)[C@@H](O)[C@H](O)[C@H]1O` (some centres not stated), the activity in [1] was -56.9%; in [3], -1.53%; in [4] it was -0.785%. Besides, the activity change, negative = inhibition in [2] is -2.31% [at 19.1 µM]. Further, the Potency entry in experiment [5], in experiment [6] and in [7] was “inactive” in each case.

With `CCN(c1cc(C#CCN2CCOCC2)cc(C(=O)NCc2c(C)cc(C)[nH]c2=O)c1C)C1CCC(N(C)CCOC)CC1` (configuration not stated), the activity in experiment [1] was 15%; in experiment [3], -20.4%; in experiment [4], 4.61%. Further, the activity change, negative = inhibition in experiment [2] stood at 3.71%. Besides, the Potency result in experiment [5], in experiment [6] and in [7] was “inactive” throughout.

In the case of `CCc1nc(C(N)=O)c(Nc2ccc(N3CCC(N4CCN(C)CC4)CC3)c(OC)c2)nc1NC1CCOCC1`, the activity in [1] was -34.5%; in [3] it was -16.4%; in experiment [4], -59.8%. Moreover, the Potency in [2] is 26.6 µM (active). Further, the Potency result in experiment [5], in experiment [6] and in experiment [7] was “inactive” each time.

`CC(Cc1ccc(O)c(O)c1)C(C)Cc1ccc(O)c(O)c1` (configuration not stated): the Potency in [8] is 31.4 µM (active); in experiment [11] it was 55.5 µM (active); in experiment [6] it was 11.2 µM (active). Moreover, the outcome in experiment [9] and in [10] was “inactive” each time. The Potency entry in experiment [5] is “inactive”.

In the case of `CCCCC(CC)COC(=O)CC(C(=O)OCC(CC)CCCC)S(=O)(=O)O` (configuration not stated), the Potency in [8] was 35.2 µM (active) and 9.93 µM (active); in experiment [11], 39.3 µM (active) and 31.2 µM (active). In addition, the outcome in [9], in [10] and in experiment [12] was “inactive” throughout. Besides, in experiment [5], the Potency result is “inactive”.

In the case of `CC1(C)CCC2(C(=O)OC3OC(COC4OC(CO)C(O)C(O)C4O)C(O)C(O)C3O)CCC3(C)C(=CCC4C5(C)CCC(O)C(C)(C(=O)O)C5CCC43C)C2C1O` (configuration not stated), the figures for the activity in [1], in [3] and in experiment [4] were -59.6%, -5.22% and -5.74%, respectively. The figures for the activity change, negative = inhibition in experiment [2] and in [7] were 2.03% [at 19.1 µM] and 2.78% [at 11.6 µM] (inactive), respectively. Also, the Potency result in experiment [5] and in experiment [6] was “inactive” each time.

As for `COc1cc(C2Oc3c(OC)cc(/C=C/C(=O)OC[C@H]4O[C@@H](OC(C)(C)C(=O)O)[C@H](O)[C@@H](O)[C@@H]4O)cc3C2CO)ccc1O` (some centres not stated), the figures for the activity in experiment [1], in experiment [3] and in experiment [4] were -69.3%, -0.56% and -7.93%, respectively. In addition, the activity change, negative = inhibition in [2] was -2.88% [at 19.1 µM]. Also, the Potency entry in [5], in experiment [6] and in experiment [7] was “inactive” each time.

As for `C=C[C@](C)(CC/C=C(\C)C(=O)O)O[C@@H]1OC[C@H](O)[C@H](O)[C@H]1O`, the values for the activity in experiment [1], in experiment [3] and in experiment [4] were -82.9%, -0.767% and 0.753%, respectively. Besides, in [2], the activity change, negative = inhibition was -1.98%. The Potency result in [5], in [6] and in experiment [7] was “inactive” throughout.

On to `COc1cc(C(O)C(CO)Oc2ccc(CCCO[C@@H]3O[C@@H](C)[C@H](O)[C@@H](O)[C@H]3O)cc2OC)ccc1O` (some centres not stated), for which the results for the activity in [1], in experiment [3] and in experiment [4] were -72.8%, -3.89% and -4.24%, respectively. Moreover, in experiment [2], the activity change, negative = inhibition is -3.44% [at 29.8 µM]. Besides, the Potency result in experiment [5] and in [6] was “inactive” each time.

For the molecule `OC[C@H]1O[C@@H](Oc2ccc(O)c3cccc(O)c23)[C@H](O)[C@@H](O)[C@@H]1O`, the figures for the activity in experiment [1], in [3] and in experiment [4] were -82.3%, -18.4% and -70.9%, respectively. Also, the Potency in experiment [2] is 16.8 µM (active). Further, the Potency result in experiment [5], in experiment [6] and in experiment [7] was “inactive” throughout.

For `COc1cc2c(Nc3ccc(Cl)c(Cl)c3F)ncnc2cc1OCC1C[C@@H]2CN(C)C[C@@H]2C1` (some centres not stated), the activity was -81.3% in experiment [1], -73.4% in experiment [3] and -80.2% in experiment [4]. Besides, the Potency in experiment [2] is 24.1 µM (active). Besides, the Potency entry in [5] and in experiment [6] was “inactive” each time.

As to `C=C(C)[C@H]1C[C@@H](O)C(=C)CC[C@@H](O)C(=C)[C@@H](O)C1`, the values for the activity in experiment [1], in experiment [3] and in experiment [4] were -67%, 4.34% and 4.62%, respectively. The activity change, negative = inhibition in [2] amounted to 0%. The Potency result in experiment [5], in experiment [6] and in [7] was “inactive” in each case.

For `COc1cc(/C=C/C(=O)O[C@H]2[C@H](OC(=O)/C=C/c3cc(OC)c(O)c(OC)c3)O[C@H](CO[C@@H]3O[C@H](CO)[C@@H](O)[C@H](O)[C@H]3O)[C@@H](O)[C@@H]2O)ccc1O`, the activity in [1] was -52.5%; in experiment [3], -4.49%; in experiment [4] it was -4.24%. The activity change, negative = inhibition in [2] is 0.645% [at 19.1 µM]. Also, the Potency entry in experiment [5], in [6] and in experiment [7] was “inactive” each time.

As for `CC1CC(=O)C2=C(O1)OC1(C)CCC3C(C)(C)C=CC(=O)C3(C)C1C2` (configuration not stated), the activity in experiment [1] was -45.9%; in experiment [3] it was -84.9%; in experiment [4], -3%. Moreover, the activity change, negative = inhibition in [2] is -4.08%. For the same molecule, the Potency entry in experiment [5], in [6] and in [7] was “inactive” in each case.

In the case of `O=C(O[C@@H]1O[C@H](CO)[C@@H](O)[C@H](O)[C@H]1O)c1c(O)cc(O)cc1/C=C/c1ccccc1`, the activity in experiment [1] is -66.4%; in experiment [3], -2.64%; in [4] it was -9.3%. In addition, the activity change, negative = inhibition in experiment [2] was 2.61% [at 29.8 µM]. The Potency result in experiment [5], in [6] and in [7] was “inactive” in each case.

For the molecule `CC1CC(O)C2(C)C(C(=O)O)=CCCC2C1(C)CCc1ccoc1` (configuration not stated), the activity was -89.3% in experiment [1], 2.05% in [3] and 2.03% in [4]. Besides, the activity change, negative = inhibition in experiment [2] is 2.37%. The Potency result in experiment [5], in experiment [6] and in experiment [7] was “inactive” each time.

The values above are taken from PubChem BioAssay (NCATS).
